Assay [1] in a line: qHTS assay to identify aromatase inhibitors - cell viability counter screen (AID 743084).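 Further: cells stimulated with testosterone during compound exposure; nearly all actives have a fitted effect of over 55% in size.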 On the technique in general: Quantitative high-throughput screening tests each substance at several concentrations.
The nature of assay [2]: qHTS assay to identify small molecule that activate the aryl hydrocarbon receptor (AhR) signaling pathway - cell viability counter screen (AID 743086).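 Further: HepG2 liver cells carrying the AhR DRE luciferase reporter; series mostly up to about 70 µM; nearly all actives have a fitted effect of over 45% in size.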 An outline of the steps: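 HepG2-AhR-luc (HG2L7.5c1) cells, 4000/well, were preincubated 5 h at 37C, exposed to compound in qHTS format for 24 hr at 37C, then given CellTiter-Fluor for 30 min; viability was read as fluorescence in the reporter wells.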

Assay [3] has as its target Peroxisome proliferator-activated receptor gamma (Homo sapiens) (UniProt P37231). Nature of the assay: qHTS assay to identify small molecule agonists of the peroxisome proliferator-activated receptor gamma (PPARg) signaling pathway (AID 743094; active means well fitted activation curve with a large enough effect in the signal ratio in the repeat runs, not every such curve was filed as active; the % refers to the signal ratio). An outline of the steps: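 Reporter activation was scored by fluorescence of cleaved LiveBLAzer B/G substrate (1 h, room temperature) in PPARg-bla HEK293H cells previously treated 17 h at 37C with DMSO-dissolved compounds.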

Assay [4] shares this target. Nature of the assay: qHTS assay to identify small molecule antagonists of the peroxisome proliferator-activated receptor gamma (PPARg) signaling pathway (AID 743191; calls by dose curve; further: series mostly up to about 63 µM; nearly all actives have a fitted effect of over 30% in size). An outline of the steps:
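GeneBLAzer PPARg UAS-bla HEK293H cells carrying a UAS-driven beta-lactamase reporter were plated at 3000 cells/well, preincubated 5 h at 37C, then given compound for 17 h at 37C; LiveBLAzer B/G FRET substrate was read after 1 h at room temperature.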

Assay [5] in a line: qHTS assay to identify small molecule antagonists of the peroxisome proliferator-activated receptor gamma (PPARg) signaling pathway - cell viability counter screen (AID 743194). Further: nearly all actives have a fitted effect of over 55% in size. An outline of the steps:
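PPARg-UAS-bla HEK293H cells were plated, rested 5 h at 37 C, then treated with compounds plus rosiglitazone (50 nM final) for 17 h at 37 C; viability was then read by CellTiter-Glo luminescence after 30 min at room temperature.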

A short description of assay [6]: qHTS assay for small molecule agonists of the antioxidant response element (ARE) signaling pathway (AID 743202; active means well fitted activation curve with a large enough effect in the signal ratio in the repeat runs, not every such curve was filed as active; the % refers to the signal ratio). In outline:
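Steps: seed ARE-bla HepG2 cells (2,000/well); incubate 5 h at 37 C; add compounds by pin tool; incubate 16 h at 37 C; add FRET substrate; read fluorescence after 2 h at RT.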

A short description of assay [7]: qHTS assay for small molecule agonists of the antioxidant response element (ARE) signaling pathway - cell viability counter screen (AID 743203; calls by dose curve; further: nearly all actives have a fitted effect of over 55% in size). In outline:
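Viability counter screen: stably transfected ARE-bla HepG2 line, 16 hrs compound exposure at 37C/5% CO2, ATP-based CellTiter-Glo luminescence measured in the reporter wells.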

Assay [8] is described as follows: qHTS assay for small molecule activators of the heat shock response signaling pathway - cell viability counter screen (AID 743209). Further: nearly all actives have a fitted effect of over 50% in size. An outline of the steps:
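Viability of HSE-bla HeLa cells is measured with CellTiter-Glo in the wells already used for the reporter read. Compound exposure lasts 5 h at 37 C, and luminescence is read after 30 min at room temperature.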

A short description of assay [9]: qHTS assay to identify small molecule agonists of the peroxisome proliferator-activated receptor delta (PPARd) signaling pathway - cell viability counter screen (AID 743211). Further: nearly all actives have a fitted effect of over 55% in size. Further: potency means the concentration at half of the fitted maximal effect. In outline:
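qHTS cell viability: PPARd-bla HEK293H; 17 h cpd, 37C; CellTiter-Glo, luminescence at 30 min RT.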

The target of assay [10] is Peroxisome proliferator-activated receptor delta (Homo sapiens) (UniProt Q03181). Nature of the assay: qHTS assay to identify small molecule agonists of the peroxisome proliferator-activated receptor delta (PPARd) signaling pathway (AID 743212; calls by dose curve). An outline of the steps: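 Cells expressing a UAS-driven beta-lactamase reporter (PPARd-bla HEK293H) were given test compounds after a 5 h settle and kept at 37 C. Reporter activity was then measured as FRET fluorescence using LiveBLAzer B/G substrate.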

A short description of assay [11]: qHTS assay to identify small molecule antagonists of the peroxisome proliferator-activated receptor delta (PPARd) signaling pathway - cell viability counter screen (AID 743213). Further: nearly all actives have a fitted effect of over 50% in size. Further: potency means the concentration at half of the fitted maximal effect. In outline:
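HEK293H cells with the PPARd UAS-bla reporter, co-treated 17 h at 37 C with compounds and L165041 (300 nM final), were lysed with CellTiter-Glo. Luminescence indicated viable cell content.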

Assay [12] deals with Peroxisome proliferator-activated receptor delta (Homo sapiens) (UniProt Q03181). Nature of the assay: qHTS assay to identify small molecule antagonists of the peroxisome proliferator-activated receptor delta (PPARd) signaling pathway (AID 743215; active means well fitted inhibition curve with a large enough effect in the signal ratio in the repeat runs, not every such curve was filed as active; the % refers to the signal ratio;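 further: cells stimulated with agonist L165041 at 300 nM final during compound exposure; series mostly up to about 62 µM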). An outline of the steps:
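Plated HEK293H PPARd-bla cells rested 5 h at 37 C and 5% CO2. Compound, then agonist L165041 at 300 nM final, was added; 17 h at 37 C followed. Substrate loading, 2 h room temperature, fluorescence measured.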

Assay [13] is described as follows: qHTS assay to identify small molecule antagonists of the farnesoid-X-receptor (FXR) signaling pathway - cell viability counter screen (AID 743221; active means well fitted cell-killing curve with a large enough effect in the repeat runs, not every such curve was filed as active; further: nearly all actives have a fitted effect of over 50% in size). In outline:
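After a 5 h settling period, FXR-bla HEK 293T cells receive compound and chenodeoxycholic acid (50 uM final) and incubate 16 h at 37 C; CellTiter-Glo luminescence, read after 30 min at room temperature, reports cell viability.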

Assay [14] deals with Vitamin D3 receptor (Homo sapiens) (UniProt P11473). Nature of the assay: qHTS assay to identify small molecule agonists of the vitamin D receptor (VDR) signaling pathway (AID 743222; calls by dose curve). In outline:
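Fluorescence from cleaved LiveBLAzer B/G FRET substrate served as readout. VDR-bla cells had been treated 16 h at 37C with test compounds in DMSO, following a 4 h settling period, and substrate was loaded for 2 h at RT.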

A short description of assay [15]: qHTS assay for small molecule activators of the heat shock response signaling pathway (AID 743210; active means well fitted activation curve with a large enough effect in the signal ratio in the repeat runs, with a control signal flat, not every such curve was filed as active; the % refers to the signal ratio;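 further: HeLa cells with beta-lactamase reporter driven by heat shock elements; series mostly up to about 63 µM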). An outline of the steps:
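Activation of heat shock element-controlled beta-lactamase expression is measured in HeLa cells by LiveBLAzer FRET fluorescence, with compound exposure lasting 5 h at 37 C and substrate loading 2.5 h at room temperature.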

For assay [16], the target named is Bile acid receptor (Homo sapiens) (UniProt Q96RI1). Nature of the assay: qHTS assay to identify small molecule antagonists of the farnesoid-X-receptor (FXR) signaling pathway (AID 743217; active means well fitted inhibition curve with a large enough effect in the signal ratio in the repeat runs, not every such curve was filed as active; the % refers to the signal ratio; further: potency means the concentration at half of the fitted maximal effect). In outline: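 Screen of the Tox21 10K library in quantitative HTS format using FXR-UAS-bla HEK 293T reporter cells. Agonist chenodeoxycholic acid, 50 uM final, added with compounds; 16 h incubation at 37 °C; beta-lactamase FRET fluorescence measured.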

Assay [17] can be described thus: qHTS assay to identify small molecule agonists of the farnesoid-X-receptor (FXR) signaling pathway - cell viability counter screen (AID 743218). Further: nearly all actives have a fitted effect of over 45% in size. An outline of the steps:
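Viability of FXR-bla HEK 293T cells is measured by ATP-based CellTiter-Glo luminescence following 16 h compound treatment at 37 C and a prior 2 h room-temperature beta-lactamase substrate step.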

Assay [18] addresses Bile acid receptor (Homo sapiens) (UniProt Q96RI1). Nature of the assay: qHTS assay to identify small molecule agonists of the farnesoid-X-receptor (FXR) signaling pathway (AID 743220; active means well fitted activation curve with a large enough effect in the signal ratio in the repeat runs, not every such curve was filed as active; the % refers to the signal ratio). An outline of the steps:
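FXR-UAS-bla HEK 293T cells carrying a UAS-driven beta-lactamase reporter were plated for 5 h at 37C/5% CO2, then exposed to DMSO-dissolved Tox21 10K compounds for 16 h at 37C. A LiveBLAzer B/G FRET substrate was loaded for 2 h at room temperature before fluorescence reading.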

Assay [19] deals with Vitamin D3 receptor (Homo sapiens) (UniProt P11473). Nature of the assay: qHTS assay to identify small molecule antagonists of the vitamin D receptor (VDR) signaling pathway (AID 743223; active means well fitted inhibition curve with a large enough effect in the signal ratio in the repeat runs, not every such curve was filed as active; the % refers to the signal ratio). An outline of the steps:
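Reporter line VDR-bla; stimulus 1alpha,25-(OH)2 vitamin D3, 3 nM final; compound co-addition, 16 h 37C/5% CO2; LiveBLAzer B/G substrate 2 h RT; fluorescence intensity.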

For assay [20], the target named is Aryl hydrocarbon receptor (Homo sapiens) (UniProt P35869). Nature of the assay: qHTS assay to identify small molecule that activate the aryl hydrocarbon receptor (AhR) signaling pathway (AID 743085). Further: potency means the concentration at half of the fitted maximal effect; nearly all actives have a fitted effect of over 15% in size. In outline: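 AhR agonist activity is inferred from enhanced light output of a DRE-controlled firefly luciferase reporter in HepG2 cells, measured with ONE-Glo following 24 h treatment at 37C.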

Results on eight compounds are retold here after PubChem BioAssay (Tox21).

Molecules are shown by their SMILES. Records with an inconclusive call do not appear. Unmarked numbers belong to inactive results. Calls of active or inactive are those of the source. Unless noted, the call rests on the fitted dose curve; in most records, active means well fitted curve in the direction sought with a large enough effect in the repeat runs; inconclusive means weak or mixed curves; inactive means no such curve, though single readings can be large; an effect the other way counts as inactive or inconclusive.

Bile acid receptor (Homo sapiens), sequence (Q96RI1 whole entry, looked up): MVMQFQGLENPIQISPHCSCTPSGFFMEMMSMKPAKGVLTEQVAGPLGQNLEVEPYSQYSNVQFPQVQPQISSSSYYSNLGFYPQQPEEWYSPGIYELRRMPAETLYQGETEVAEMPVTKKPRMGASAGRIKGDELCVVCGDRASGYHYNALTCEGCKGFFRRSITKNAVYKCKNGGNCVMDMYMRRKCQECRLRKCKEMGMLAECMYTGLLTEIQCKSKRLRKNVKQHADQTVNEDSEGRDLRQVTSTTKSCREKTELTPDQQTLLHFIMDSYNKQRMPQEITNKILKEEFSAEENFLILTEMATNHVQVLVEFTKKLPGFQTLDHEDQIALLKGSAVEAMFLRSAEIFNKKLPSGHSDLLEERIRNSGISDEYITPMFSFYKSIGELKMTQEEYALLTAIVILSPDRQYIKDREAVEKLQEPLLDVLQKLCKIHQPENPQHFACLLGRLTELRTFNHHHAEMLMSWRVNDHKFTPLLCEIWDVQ
Vitamin D3 receptor (Homo sapiens), sequence (P11473 whole entry, looked up): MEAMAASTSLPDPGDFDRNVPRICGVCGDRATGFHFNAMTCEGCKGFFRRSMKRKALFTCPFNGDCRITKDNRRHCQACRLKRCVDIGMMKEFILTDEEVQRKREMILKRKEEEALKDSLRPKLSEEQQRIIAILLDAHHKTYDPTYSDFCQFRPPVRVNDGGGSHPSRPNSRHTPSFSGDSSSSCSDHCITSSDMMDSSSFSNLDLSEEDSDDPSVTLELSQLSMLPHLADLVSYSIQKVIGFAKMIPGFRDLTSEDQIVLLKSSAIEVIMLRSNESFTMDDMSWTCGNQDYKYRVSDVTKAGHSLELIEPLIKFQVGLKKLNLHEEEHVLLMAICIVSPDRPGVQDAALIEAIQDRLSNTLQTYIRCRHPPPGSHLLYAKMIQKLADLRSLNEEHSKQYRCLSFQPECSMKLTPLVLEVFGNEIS
Peroxisome proliferator-activated receptor gamma (Homo sapiens), sequence (P37231 whole entry, looked up): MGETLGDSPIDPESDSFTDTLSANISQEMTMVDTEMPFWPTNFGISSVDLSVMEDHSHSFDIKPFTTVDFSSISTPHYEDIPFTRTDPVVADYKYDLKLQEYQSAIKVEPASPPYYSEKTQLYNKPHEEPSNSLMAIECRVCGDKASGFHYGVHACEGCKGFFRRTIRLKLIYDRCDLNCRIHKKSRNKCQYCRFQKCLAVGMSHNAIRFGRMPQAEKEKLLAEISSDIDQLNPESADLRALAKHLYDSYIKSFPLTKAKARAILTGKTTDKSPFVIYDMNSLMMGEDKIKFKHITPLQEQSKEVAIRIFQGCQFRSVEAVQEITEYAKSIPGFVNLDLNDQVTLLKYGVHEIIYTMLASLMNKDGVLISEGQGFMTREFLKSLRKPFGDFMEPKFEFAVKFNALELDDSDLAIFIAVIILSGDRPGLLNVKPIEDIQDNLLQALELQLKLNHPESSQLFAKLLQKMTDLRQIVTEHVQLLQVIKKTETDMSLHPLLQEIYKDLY
Peroxisome proliferator-activated receptor delta (Homo sapiens), sequence (Q03181 whole entry, looked up): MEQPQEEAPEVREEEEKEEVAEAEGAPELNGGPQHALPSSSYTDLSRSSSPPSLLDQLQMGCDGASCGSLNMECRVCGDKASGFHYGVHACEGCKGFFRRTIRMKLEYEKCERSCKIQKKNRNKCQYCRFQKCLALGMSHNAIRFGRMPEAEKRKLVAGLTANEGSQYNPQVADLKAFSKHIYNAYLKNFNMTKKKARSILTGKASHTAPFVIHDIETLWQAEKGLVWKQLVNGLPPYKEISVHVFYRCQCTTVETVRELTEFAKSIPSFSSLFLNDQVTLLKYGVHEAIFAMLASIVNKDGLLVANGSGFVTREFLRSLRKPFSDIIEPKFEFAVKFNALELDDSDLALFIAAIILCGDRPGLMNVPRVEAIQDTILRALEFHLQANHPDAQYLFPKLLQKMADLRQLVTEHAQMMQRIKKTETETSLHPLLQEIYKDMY
Aryl hydrocarbon receptor (Homo sapiens), sequence (P35869 whole entry, looked up): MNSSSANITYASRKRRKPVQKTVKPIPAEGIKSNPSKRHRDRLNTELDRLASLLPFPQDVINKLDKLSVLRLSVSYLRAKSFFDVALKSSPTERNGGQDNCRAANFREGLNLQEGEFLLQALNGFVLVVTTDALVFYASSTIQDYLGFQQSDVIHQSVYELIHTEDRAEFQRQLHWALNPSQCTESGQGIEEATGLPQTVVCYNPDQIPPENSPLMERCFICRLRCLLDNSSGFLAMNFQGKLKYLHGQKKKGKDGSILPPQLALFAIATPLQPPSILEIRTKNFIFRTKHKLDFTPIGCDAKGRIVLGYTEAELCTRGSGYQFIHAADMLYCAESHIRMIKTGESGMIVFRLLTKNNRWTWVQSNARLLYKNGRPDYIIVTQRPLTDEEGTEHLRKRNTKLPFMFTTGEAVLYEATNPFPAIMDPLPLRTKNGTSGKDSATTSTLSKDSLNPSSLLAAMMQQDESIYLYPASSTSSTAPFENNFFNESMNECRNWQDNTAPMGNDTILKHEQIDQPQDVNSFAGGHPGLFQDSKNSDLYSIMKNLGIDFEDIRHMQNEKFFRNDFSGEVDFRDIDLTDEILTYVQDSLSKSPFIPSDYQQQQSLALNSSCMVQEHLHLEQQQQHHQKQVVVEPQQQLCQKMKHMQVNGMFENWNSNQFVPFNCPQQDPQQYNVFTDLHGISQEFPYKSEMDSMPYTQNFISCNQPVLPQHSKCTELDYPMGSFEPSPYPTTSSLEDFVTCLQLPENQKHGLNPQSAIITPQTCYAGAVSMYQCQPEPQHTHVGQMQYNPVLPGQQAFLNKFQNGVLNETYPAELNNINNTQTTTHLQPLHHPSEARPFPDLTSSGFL

For `O=C(O)c1ccc(S(=O)(=O)O)cc1C(=O)O`, the Potency result in [1], in assay [2], in assay [3], in assay [4], in [5] and in [6] was “inactive” each time. Also, the Potency result in assay [7], in assay [8], in assay [9], in assay [10], in assay [11] and in [12] was “inactive” each time. The Potency result in [13] and in [14] was “inactive” each time.

As for `O=C1C(O)=C(O)C(=O)C(O)=C1O`, the Potency result in assay [1], in assay [2], in [3], in assay [4], in [5] and in assay [6] was “inactive” in each case. The Potency entry in [7], in [8], in [15], in assay [9], in assay [10] and in assay [11] was “inactive” each time. Moreover, the Potency entry in assay [12], in assay [16], in assay [17], in assay [18], in assay [13] and in assay [14] was “inactive” each time.

Turning to `CN(C)c1ccc(CCO)cc1`, the Potency entry in assay [1], in assay [2], in [3], in assay [4], in assay [5] and in assay [6] was “inactive” throughout. Further, the Potency entry in assay [7], in assay [8], in assay [15], in assay [9], in assay [10] and in assay [11] was “inactive” in each case. Further, the Potency result in [12], in assay [17], in [13] and in assay [14] was “inactive” in each case. The outcome in assay [19] was inactive.

In the case of `Cc1oc2c(NC(=O)c3c(Cl)cccc3Cl)cccc2c1C(C)(C)O`, the Potency result in [1], in [2], in [5], in assay [15], in assay [10] and in assay [12] was “inactive” throughout. The Potency result in assay [18] and in [13] was “inactive” in each case. The figures for the Potency in assay [20] and in [16] were 8.63 µM (active) and 38.9 µM (active), respectively. For the same compound, in assay [19], the call was inactive.

As for `C[N+]1(C)CCC(OC(=O)C(O)(c2ccccc2)C2CCCC2)C1` (configuration not stated), the Potency result in assay [1], in assay [2], in assay [3], in assay [5], in assay [7] and in assay [8] was “inactive” throughout. Further, the Potency entry in assay [15], in [9], in [10], in [11], in [17] and in [13] was “inactive” in each case. Further, the Potency result in assay [14] is “inactive”.

As to `CC(C)Nc1ccc(NC(C)C)c2c1C(=O)c1ccccc1C2=O`, the Potency entry in [1], in [2], in assay [3], in [5], in assay [8] and in [15] was “inactive” in each case. Besides, the Potency entry in [9], in assay [10], in assay [11], in assay [12], in assay [16] and in assay [18] was “inactive” each time. For the same compound, the Potency entry in assay [14] is “inactive”.

Consider `CN(Cc1ccc(C(C)(C)C)cc1)Cc1cccc2ccccc12`, for which the Potency entry in assay [1], in assay [2], in [3], in [6], in assay [7] and in assay [8] was “inactive” in each case. Besides, the Potency entry in [15], in assay [12], in assay [18] and in assay [14] was “inactive” each time. Moreover, the results for the Potency in [9] and in [11] were 29.8 µM (active) and 23.7 µM (active), respectively. Further, the call in assay [19] was inactive.

For the compound `CCCCCCCC/C=C\CCCCCCCC(=O)OCC`, the Potency result in assay [1], in [2], in assay [3], in [4], in assay [7] and in assay [8] was “inactive” in each case. Besides, the Potency result in [15], in assay [9], in assay [10], in [17], in assay [13] and in assay [14] was “inactive” each time. Further, the outcome in assay [19] was inactive.
